Source: PubChem BioAssay AID1159580 (chemical genetic matrix, 2015)
Several values for one entry are separate records, joined by “and”; a condition that tells them apart may be missing. Identical values can stand only once. In all, about 5,500 compounds went through this assay and about 2,000 (36%) were called active. Roughly 18% stayed inconclusive and do not appear here. No stated cut-off is given here; in the data, active means normalized growth mostly below about 0.91 (no sharp cut-off); inconclusive means no clear call, values can overlap the other calls; inactive means mostly above about 0.92. The list shows a part of the results.

Assay: chemical genetic growth profiling, strain panel (AID 1159580);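 further: tested at 20 µM; growth read once vehicle control cultures reached saturation at 30 °C; 1 = growth at the plate median or of vehicle wells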
Conditions: growth OD

Measured: normalized growth

Nc1nc(N)c2nc(CNc3ccc(C(=O)NC(CCC(=O)O)C(=O)O)cc3)cnc2n1 (stereo unspecified)
inactive: S. cerevisiae deletion strains, locus YKL009W, strain mrt4, stronger effect = lower value 0.972 | S. cerevisiae deletion strains, locus YKL068W, stronger effect = lower value 0.981 | S. cerevisiae deletion strains, locus YKL085W, strain MDH1 (second series), stronger effect = lower value 0.986 | S. cerevisiae deletion strains, locus YKL085W, strain MDH1, stronger effect = lower value 0.986 | S. cerevisiae deletion strains, locus YKL160W, strain elf1, stronger effect = lower value 0.968 | S. cerevisiae deletion strains, locus YKL190W, strain CNB1, stronger effect = lower value 1.01 | S. cerevisiae deletion strains, locus YKR001C, strain vps1, stronger effect = lower value 0.989 | S. cerevisiae deletion strains, locus YKR026C, strain gcn3, stronger effect = lower value 0.997 | S. cerevisiae deletion strains, locus YKR091W, strain srl3, stronger effect = lower value 0.99 | S. cerevisiae deletion strains, locus YLL001W, strain dnm1, stronger effect = lower value 0.941 | S. cerevisiae deletion strains, locus YLL026W, stronger effect = lower value 0.996 | S. cerevisiae deletion strains, locus YLL041C, strain sdh2, stronger effect = lower value 0.971 | S. cerevisiae deletion strains, locus YLR027C, strain aat2, stronger effect = lower value 1 | S. cerevisiae deletion strains, locus YLR039C, strain RIC1, stronger effect = lower value 1.01 | S. cerevisiae deletion strains, locus YLR058C, strain SHM2, stronger effect = lower value 1 | S. cerevisiae deletion strains, locus YLR102C, strain apc9, stronger effect = lower value 0.972 | S. cerevisiae deletion strains, locus YLR221C, strain rsa3, stronger effect = lower value 1.06 | S. cerevisiae deletion strains, locus YLR258W, strain gsy2, stronger effect = lower value 0.974 | S. cerevisiae deletion strains, locus YLR262C, strain YPT6 (second series), stronger effect = lower value 1.03 | S. cerevisiae deletion strains, locus YLR262C, strain YPT6, stronger effect = lower value 0.952 | S. cerevisiae deletion strains, locus YLR268W, strain sec22, stronger effect = lower value 0.977 | S. cerevisiae deletion strains, locus YLR320W, strain mms22, stronger effect = lower value 1.05 | S. cerevisiae deletion strains, locus YLR330W, strain CHS5, stronger effect = lower value 1.01 | S. cerevisiae deletion strains, locus YLR342W, strain FKS1 (second series), stronger effect = lower value 1.07 | S. cerevisiae deletion strains, locus YLR342W, strain FKS1, stronger effect = lower value 1.01 | S. cerevisiae deletion strains, locus YLR357W, strain rsc2, stronger effect = lower value 0.963 | S. cerevisiae deletion strains, locus YLR370C, strain arc18, stronger effect = lower value 0.99 | S. cerevisiae deletion strains, locus YLR371W, strain rom2, stronger effect = lower value 0.973 | S. cerevisiae deletion strains, locus YLR384C, strain iki3, stronger effect = lower value 0.988 | S. cerevisiae deletion strains, locus YLR418C, strain cdc73, stronger effect = lower value 1.02 | S. cerevisiae deletion strains, locus YML016C, strain PPZ1, stronger effect = lower value 0.992 | S. cerevisiae deletion strains, locus YML032C, strain rad52, stronger effect = lower value 1.01 | S. cerevisiae deletion strains, locus YML120C, strain ndi1, stronger effect = lower value 0.979 | S. cerevisiae deletion strains, locus YML124C, strain tub3, stronger effect = lower value 0.988 | S. cerevisiae deletion strains, locus YMR058W, strain fet3, stronger effect = lower value 0.984 | S. cerevisiae deletion strains, locus YMR078C, strain ctf18, stronger effect = lower value 0.974 | S. cerevisiae deletion strains, locus YMR125W, strain sto1, stronger effect = lower value 0.967 | S. cerevisiae deletion strains, locus YMR129W, stronger effect = lower value 1 | S. cerevisiae deletion strains, locus YMR205C, strain PFK2, stronger effect = lower value 0.965 | S. cerevisiae deletion strains, locus YMR223W, strain ubp8, stronger effect = lower value 0.989 | S. cerevisiae deletion strains, locus YMR231W, strain pep5, stronger effect = lower value 1 | S. cerevisiae deletion strains, locus YMR263W, strain SAP30, stronger effect = lower value 0.99 and 1 | S. cerevisiae deletion strains, locus YMR307W, strain GAS1, stronger effect = lower value 1.16 | S. cerevisiae deletion strains, locus YNL067W, strain RPL9B, stronger effect = lower value 0.975 | S. cerevisiae deletion strains, locus YNL071W, strain lat1, stronger effect = lower value 0.998 | S. cerevisiae deletion strains, locus YNL128W, strain TEP1, stronger effect = lower value 1 | S. cerevisiae deletion strains, locus YNL153C, strain GIM3, stronger effect = lower value 1 | S. cerevisiae deletion strains, locus YNL175C, strain NOP13, stronger effect = lower value 0.989 | S. cerevisiae deletion strains, locus YNL197C, strain WHI3, stronger effect = lower value 0.956 | S. cerevisiae deletion strains, locus YNL209W, strain ssb2, stronger effect = lower value 0.987 | S. cerevisiae deletion strains, locus YNL224C, strain SQS1, stronger effect = lower value 0.981 | S. cerevisiae deletion strains, locus YNL233W, strain BNI4, stronger effect = lower value 1.01 | S. cerevisiae deletion strains, locus YNL248C, strain rpa49, stronger effect = lower value 1.02 | S. cerevisiae deletion strains, locus YNL250W, strain rad50, stronger effect = lower value 0.945 | S. cerevisiae deletion strains, locus YNL271C, strain bni1, stronger effect = lower value 0.984 | S. cerevisiae deletion strains, locus YNL298W, strain CLA4, stronger effect = lower value 0.995 | S. cerevisiae deletion strains, locus YNL307C, strain MCK1, stronger effect = lower value 0.977 | S. cerevisiae deletion strains, locus YNL322C, strain KRE1 (second series), stronger effect = lower value 0.976 | S. cerevisiae deletion strains, locus YNL322C, strain KRE1, stronger effect = lower value 0.998 and 1.01 | S. cerevisiae deletion strains, locus YNR049C, strain mso1, stronger effect = lower value 0.987 | S. cerevisiae deletion strains, locus YNR052C, strain pop2, stronger effect = lower value 0.991 | S. cerevisiae deletion strains, locus YOL006C, strain TOP1, stronger effect = lower value 0.981 | S. cerevisiae deletion strains, locus YOL012C, strain htz1 0.761 | S. cerevisiae deletion strains, locus YOL147C, strain pex11, stronger effect = lower value 0.998 | S. cerevisiae deletion strains, locus YOR001W, strain rrp6, stronger effect = lower value 1.01 | S. cerevisiae deletion strains, locus YOR061W, strain CKA2, stronger effect = lower value 0.99 | S. cerevisiae deletion strains, locus YOR069W, strain VPS5, stronger effect = lower value 0.992 | S. cerevisiae deletion strains, locus YOR070C, strain gyp1, stronger effect = lower value 0.997 | S. cerevisiae deletion strains, locus YOR080W, strain dia2, stronger effect = lower value 1.01 | S. cerevisiae deletion strains, locus YOR083W, strain WHI5 (second series), stronger effect = lower value 1 | S. cerevisiae deletion strains, locus YOR083W, strain WHI5, stronger effect = lower value 0.967 | S. cerevisiae deletion strains, locus YOR106W, strain vam3, stronger effect = lower value 0.94 | S. cerevisiae deletion strains, locus YOR136W, strain idh2, stronger effect = lower value 0.994 | S. cerevisiae deletion strains, locus YOR144C, strain elg1, stronger effect = lower value 1 | S. cerevisiae deletion strains, locus YOR184W, strain ser1, stronger effect = lower value 0.99 | S. cerevisiae deletion strains, locus YOR265W, strain rbl2, stronger effect = lower value 0.989 | S. cerevisiae deletion strains, locus YOR270C, strain vph1, stronger effect = lower value 1.05 | S. cerevisiae deletion strains, locus YOR290C, strain snf2, stronger effect = lower value 0.933 | S. cerevisiae deletion strains, locus YOR316C, strain cot1, stronger effect = lower value 0.986 | S. cerevisiae deletion strains, locus YPL051W, strain arl3, stronger effect = lower value 1 | S. cerevisiae deletion strains, locus YPL055C, strain LGE1, stronger effect = lower value 1.02 and 0.989 | S. cerevisiae deletion strains, locus YPL078C, strain atp4, stronger effect = lower value 0.955 | S. cerevisiae deletion strains, locus YPL106C, strain sse1, stronger effect = lower value 0.956 | S. cerevisiae deletion strains, locus YPL240C, strain hsp82, stronger effect = lower value 0.992 | S. cerevisiae deletion strains, locus YPL241C, strain CIN2, stronger effect = lower value 1.01 | S. cerevisiae deletion strains, locus YPR119W, strain clb2, stronger effect = lower value 0.987 | S. cerevisiae deletion strains, locus YPR141C, strain kar3, stronger effect = lower value 0.98 | S. cerevisiae deletion strains, locus YPR163C, strain tif3, stronger effect = lower value 1 | S. cerevisiae deletion strains, locus YPR167C, strain met16, stronger effect = lower value 0.989 | S. cerevisiae deletion strains, strain wtn01, stronger effect = lower value 0.965 | S. cerevisiae strains, strain wild type, stronger effect = lower value 1.01
